Experimental data published in PubChem BioAssay (NCATS).
Inconclusive results are not listed. The source made the active and inactive calls. Calls follow the shape of the dose curve; as a rule, active = well fitted curve in the direction sought with a large enough effect; inconclusive = small, poorly fitted or top-dose-only effect, or another doubt; inactive = no such curve, though single readings can be large; an effect the other way counts as inactive or inconclusive. Where a SMILES comes first, the peptide text is derived from it. [ ]: non-standard residue; d: D form. PhLac = O=C(O)[CH](O)Cc1ccccc1; NMeV = CN[CH](C(=O)O)C(C)C

What was measured:
[1] = target: Glutathione peroxidase 1 (Homo sapiens) (UniProt P07203); experiment: Primary qHTS Assay for Inhibitors of Recombinant Selenoprotein Glutathione Peroxidase 1 (GPX1) (AID 1845191); also: nearly all actives have a fitted effect of over 65% in size
Chain of Glutathione peroxidase 1 (Homo sapiens) (P07203 whole entry, looked up): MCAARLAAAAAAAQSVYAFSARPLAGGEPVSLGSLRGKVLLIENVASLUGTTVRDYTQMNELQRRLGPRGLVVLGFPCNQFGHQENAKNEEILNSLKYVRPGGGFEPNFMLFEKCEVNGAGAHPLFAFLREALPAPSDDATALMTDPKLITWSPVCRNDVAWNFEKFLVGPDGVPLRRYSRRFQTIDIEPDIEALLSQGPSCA
How it was run: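 GPX1 10 nM, GR 100 nM, GSH 1 mM, NADPH 0.5 mM, CHP 0.5 mM (final). 30-min cpd preincubation, RT. Ex340/Em450 read t=0, t=15 min.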

[2] = target: Phospholipid hydroperoxide glutathione peroxidase GPX4 (Homo sapiens) (UniProt P36969); experiment: Primary qHTS Assay for Inhibitors of Recombinant Selenoprotein Glutathione Peroxidase 4 (GPX4) (AID 1845192); also: nearly all actives have a fitted effect of over 65% in size
Chain of Phospholipid hydroperoxide glutathione peroxidase GPX4 (Homo sapiens) (P36969 whole entry, looked up): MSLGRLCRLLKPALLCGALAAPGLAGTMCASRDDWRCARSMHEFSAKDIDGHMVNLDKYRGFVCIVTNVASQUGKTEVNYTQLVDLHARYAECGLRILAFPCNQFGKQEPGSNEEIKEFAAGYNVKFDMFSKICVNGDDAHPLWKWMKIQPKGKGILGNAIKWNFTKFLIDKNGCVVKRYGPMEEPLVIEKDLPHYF
How it was run: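 qHTS, GR-coupled: GPX4 200 nM + cpd 30 min RT → GSH 1 mM, NADPH 0.5 mM, GR 100 nM → CHP 0.5 mM start; fluor 340/450 at t0 and t15 min; no-enzyme wells as control.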

[3] = target: Luciferin 4-monooxygenase (Photinus pyralis) (UniProt P08659); experiment: Primary firefly luciferase (FLuc) qHTS assay for identification of artifact compounds. (AID 1845220); also: nearly all actives have a fitted effect of over 60% in size
How it was run: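 Reaction readout was CCD-imaged luminescence, taken 5 min after adding 10 nM purified firefly enzyme to compound-treated wells holding 10 uM luciferin and ATP in pH 7.6 buffer.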

[4] = Primary fluorescence-based thiol-reactive (MSTI) qHTS assay for identification of artifact compounds. (AID 1845221);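 also: series mostly up to about 54 µM; thiol-reactive compounds lower the probe fluorescence signal; nearly all actives have a fitted effect of over 65% in size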
How it was run: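 Curve-fitted percent inhibition (4-parameter Hill) derived from fluorescence, Ex 525/Em 598 nm, scaled with Acetyl-MSTI and MSTI; 1 h incubation at room temperature.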

[5] = test system: Nanoluciferase (engineered Oplophorus gracilirostris luciferase); experiment: Primary Nanoluciferase (NLuc) qHTS assay for identification of artifact compounds. (AID 1845222);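 also: NLuc secreted into diluted conditioned medium of S16 cells; series mostly up to about 54 µM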
How it was run: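 Concentration-response data were obtained by luminescence after 5 min with Nano-Glo substrate at 1:100. The enzyme was diluted S16 NLuc-expressing cell medium, preincubated with compound for 15 min at RT. Curves were fitted with a 4-parameter Hill model.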

[6] = Primary redox qHTS assay for identification of artifact compounds. (AID 1845223)
How it was run: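 Redox-cycling detection via DTT (250 uM final) oxidation coupled to Amplex Red (25 uM)/HRP (250 mU/mL) in HBSS. 15 min preincubation plus 30 min after DTT, room temperature. Ex/Em 525/598 nm; 4-parameter Hill fit against DMSO and 10 uM DA3003.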

Measured: Potency

c1ccc(Cc2ncc3c(n2)CCNCC3)cc1
inactive: [1] | [2] | [3] | [4] | [5] | [6]

CCCCN(CCCC)C(=O)CN1C[C@H](c2ccc3c(c2)OCO3)[C@@H](C(=O)O)[C@@H]1c1ccc(OC)cc1
inactive: [1] | [2] | [3] | [4] | [5] | [6]

CCn1cc(C2=NOC(C(=O)Nc3c(C)n(C)n(-c4ccccc4)c3=O)C2)c(C)n1 (stereo not given)
inactive: [1] | [2] | [3] | [4] | [5] | [6]

CCOC(=O)c1ccnc(CNCC(=O)N(CC)CCN(C)C)c1
inactive: [1] | [2] | [3] | [4] | [5] | [6]

COC(=O)C1=CO[C@@H](O[C@@H]2O[C@H](CO)[C@@H](O)[C@H](O)[C@H]2O)[C@@H]2[C@@](C)(O)[C@@H](O)C[C@]12O
inactive: [1] | [2] | [3] | [4] | [5] | [6]

C[C@@H]1C[C@H](O)/C=C/[C@H](O)[C@@H](O)CC(=O)O1
inactive: [1] | [2] | [3] | [4] | [5] | [6]

COC12CC3C(C(C)C1=CC(=O)O2)C(O)C(OC(C)=O)C1C(C)(C)C(OC(C)=O)CCC31C (stereo not given)
inactive: [1] | [2] | [3] | [4] | [5] | [6]

CC1NC(=O)CNC(=O)C(C(C)C)NC(=O)C2CCCN2C(=O)C(C(C)C)NC(=O)C(Cc2c[nH]c3ccccc23)NC1=O (stereo not given) (cyclo(GAWVPV); configuration not given here)
inactive: [1] | [2] | [3] | [4] | [5] | [6]

C=CC(C)(C)O[C@@H]1O[C@H](CO[C@@H]2OC[C@](O)(CO)[C@H]2O)[C@@H](O)[C@H](O)[C@H]1O
inactive: [1] | [2] | [3] | [4] | [5] | [6]

O=C(O)[C@H]1CCCC[C@H]1C(=O)N1CCc2ccccc2[C@H]1CN1C(=O)c2ccccc2C1=O
inactive: [1] | [2] | [3] | [4] | [5] | [6]

CCOC(=O)Nc1nc2ccccc2[nH]1
inactive: [1] | [2] | [3] | [4] | [5] | [6]

C=C1C(=O)OC2/C=C(\C)CC/C=C(\C(=O)O)CC/C=C(\C)CCC12 (stereo not given)
inactive: [1] | [2] | [3] | [4] | [5] | [6]

CNc1nc(Nc2cnn([C@H]3CCN(C4COC4)C[C@@H]3F)c2Cl)ncc1C(F)(F)F
inactive: [1] | [2] | [3] | [4] | [5] | [6]

CC(=O)OCC(=O)O[C@@H]1[C@H]2[C@@H](OC(=O)c3ccccc3)[C@@H](C)C[C@]2(O)[C@H](OC(C)=O)C2(C)[C@H]3CC(C)(C)C(=O)[C@@H]3CC1(OC(C)=O)[C@@H]2OC(C)=O (stereo not given in full)
inactive: [1] | [2] | [3] | [4] | [5] | [6]

C[C@@H]1CC[C@]2(C(=O)O[C@@H]3O[C@H](CO)[C@@H](O)[C@H](O)[C@H]3O)CC[C@]3(C)C(=CCC4[C@@]5(C)C[C@@H](O)[C@H](O)C(C)(C)C5CC[C@]43C)C2[C@]1(C)O (stereo not given in full)
inactive: [1] | [2] | [3] | [4] | [5] | [6]

C[C@H]1C[C@H]2[C@@H]3CCC4=CC(=O)C=C[C@]4(C)[C@@]3(F)[C@@H](O)C[C@]2(C)[C@@]1(O)C(=O)COP(=O)(O)O
inactive: [1] | [2] | [3] | [4] | [5] | [6]

CC1CCC2C(C)(C)CC(C)(CO)C2(O)C1C(=O)O (stereo not given)
inactive: [1] | [2] | [3] | [4] | [5] | [6]

C=C1CC/C=C(/CO)C(=O)C[C@@H]2[C@@H]1CC2(C)C
inactive: [1] | [2] | [3] | [4] | [5] | [6]

CC(C)C(C(=O)N1CCCC1C(=O)O)N(C)C(=O)C(O)Cc1ccccc1 (stereo not given) (H-[PhLac]-[NMeV]-Pro-OH; configuration not given here)
inactive: [1] | [2] | [3] | [4] | [5] | [6]

CCC[C@@H]1C[C@@H](C(=O)N[C@@H]([C@H]2O[C@H](SC)[C@H](OP(=O)(O)O)[C@@H](O)[C@H]2O)[C@H](C)Cl)N(C)C1
inactive: [1] | [2] | [3] | [4] | [5] | [6]
